Records with an inconclusive call do not appear. Calls of active or inactive are those of the source. Unless noted, the call rests on the fitted dose curve; in most records, active means well fitted curve in the direction sought with a large enough effect in the repeat runs; inconclusive means weak or mixed curves; inactive means no such curve, though single readings can be large; an effect the other way counts as inactive or inconclusive.
Key:
[1] = qHTS assay to identify small molecule agonists of the estrogen receptor alpha (ER-alpha) signaling pathway in the presence of an antagonist - cell viability counter screen (AID 1259386);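 further: series mostly up to about 92 µM; cells exposed to compounds for 22 h at 37 °C before the viability read; on the % scale 0 is the no-effect control and ±100 the full control effect; nearly all actives have a fitted effect of over 30% in size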
Procedure, shortened: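 ICI-182,780 at 10.0nM final accompanies the compound titration (15 concentrations, 22hr, 37C) on VM7Luc4E2 cells. The CellTiter-Fluor fluorescence readout runs in the same wells as the luciferase assay.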

[2] = molecular target: Progesterone receptor (Homo sapiens) (UniProt P06401); test: qHTS assay to identify small molecule antagonists of the progesterone receptor (PR) signaling pathway (AID 1346795; active means well fitted inhibition curve with a large enough effect in the signal ratio in the repeat runs, not every such curve was filed as active; the % refers to the signal ratio; further: on the % scale 0 is the no-effect control and ±100 the full control effect)
Procedure, shortened: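 Read-out is fluorescence from the LiveBLAzer B/G FRET substrate, cleaved by a UAS-controlled beta-lactamase in PR-UAS-bla HEK293T cells after 16 hr exposure to compound plus 1 nM promegestone (final), followed by 2 hr at room temperature.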

[3] = qHTS assay to identify small molecule antagonists of the progesterone receptor (PR) signaling pathway - cell viability counter screen (AID 1346798); further: nearly all actives have a fitted effect of over 50% in size; further: potency means the concentration at half of the fitted maximal effect
Procedure, shortened: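 HEK293T PR-UAS-bla, 2% charcoal-stripped FBS; 4 hr pre-plate; cpd + R5020, 16 h 37C; LiveBLAzer read first; then CellTiter-Glo 30 min RT, luminescence.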

[4] = qHTS assay to identify small molecule agonists of the progesterone receptor (PR) signaling pathway - cell viability counter screen (AID 1346799; calls by dose curve; further: nearly all actives have a fitted effect of over 45% in size; further: potency means the concentration at half of the fitted maximal effect)
Procedure, shortened: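 Luminescence from CellTiter-Glo, added after the beta-lactamase FRET read in the same wells, gave cytotoxicity in PR-UAS-bla HEK293T cells treated with compounds for 16 hr at 37C.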

[5] = qHTS assay to identify small molecule antagonists of the TGF-beta/Smad signaling pathway - cell viability counter screen (AID 1346824); further: on the % scale 0 is the no-effect control and ±100 the full control effect; nearly all actives have a fitted effect of over 50% in size
Procedure, shortened: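 SBE-bla HEK 293T cells were plated overnight at 37 C, then given compounds in DMSO plus TGF-beta1 (added as 0.25 ng/mL solution) for 5 hr. After the bla read, CellTiter-Glo was added to the same wells and luminescence read after 30 min at room temperature.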

[6] = qHTS assay to identify small molecule agonists of the TGF-beta/Smad signaling pathway - cell viability counter screen (AID 1346829); further: top concentration of the series differs between compounds; on the % scale 0 is the no-effect control and ±100 the full control effect; nearly all actives have a fitted effect of over 45% in size
Procedure, shortened: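 HEK 293T SBE-bla line, 5 hr compound exposure at 37 C, multiplexed CellTiter-Glo viability read by luminescence.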

[7] = qHTS assay to identify small molecule agonists of the TGF-beta/Smad signaling pathway (AID 1346859; active means well fitted activation curve with a large enough effect in the signal ratio in the repeat runs, not every such curve was filed as active; the % refers to the signal ratio; further: series mostly up to about 77 µM; on the % scale 0 is the no-effect control and ±100 the full control effect)
Procedure, shortened: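 SBE-bla HEK 293T, 4,000 cells/well, plated o/n; cpd in DMSO, 5 hr, 37 C/5% CO2; B/G FRET substrate 2 hr RT; ex 405, em 460/530 nm.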

[8] = molecular target: Thyrotropin-releasing hormone receptor (Homo sapiens) (UniProt P34981); test: qHTS assay to identify small molecule antagonists of the thyrotropin-releasing hormone receptor (TRHR) signaling pathway (AID 1346877; active means well fitted inhibition curve with a large enough effect in the repeat runs, not every such curve was filed as active; further: series mostly up to about 51 µM; on the % scale 0 is the no-effect control and ±100 the full control effect)
Procedure, shortened: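 Screening used HEK293 cells engineered with TRHR, with a brief 5 min room-temperature compound exposure preceding addition of TRH to 1 nM. The read-out was kinetic calcium-dye fluorescence, concentration-response from 15 doses in triplicate.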

[9] = molecular target: Thyrotropin-releasing hormone receptor (Homo sapiens) (UniProt P34981); test: qHTS assay to identify small molecule agonists of the thyrotropin-releasing hormone receptor (TRHR) signaling pathway (AID 1346891; calls by dose curve; further: series mostly up to about 58 µM; on the % scale 0 is the no-effect control and ±100 the full control effect)
Procedure, shortened: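 Intracellular calcium rise, read as fluorescence every second for 3 min, served as the agonist signal in dye-loaded HEK293 cells expressing TRHR; each compound ran at 15 concentrations in triplicate.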

[10] = Human pregnane X receptor (PXR) small molecule agonists, qHTS cell viability counter screen (AID 1346977); further: on the % scale 0 is the no-effect control and ±100 the full control effect; nearly all actives have a fitted effect of over 50% in size
Procedure, shortened: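 PXR-Luc HepG2, 2,000 cells/well, 5% charcoal-stripped FBS; 5hr settle; cpd 24hr, 37C/5% CO2; CellTiter-Fluor at 23hr, read 1hr later (fluorescence).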

[11] = Caspase-3/7 induction in HepG2 cells by small molecules, qHTS assay (AID 1346978); further: on the % scale 0 is the no-effect control and ±100 the full control effect; nearly all actives have a fitted effect of over 15% in size
Procedure, shortened: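 Wild-type HepG2 cells (2,000/well) were settled 5 h at 37 C, 5% CO2, then exposed to compounds in DMSO for 17 h. Caspase-3/7 activity was read by luminescence 30 min after adding Caspase-Glo 3/7 reagent at room temperature.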

[12] = Caspase-3/7 induction in CHO-K1 cells by small molecules, qHTS cell viability counter screen (AID 1346979); further: on the % scale 0 is the no-effect control and ±100 the full control effect; nearly all actives have a fitted effect of over 35% in size
Procedure, shortened: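 Cells (CHO-K1, wild type) are plated at 1,500 per well and incubated 5hr. Test compounds in DMSO are then pinned in, followed by 16hr at 37C and 5% CO2. Viability is read by CellTiter-Fluor fluorescence after 1hr.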

[13] = Caspase-3/7 induction in CHO-K1 cells by small molecules, qHTS assay (AID 1346980); further: on the % scale 0 is the no-effect control and ±100 the full control effect; nearly all actives have a fitted effect of over 15% in size
Procedure, shortened: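 Wild-type cells were seeded at 1,500 per well and settled 5 hr at 37 C, 5% CO2, then exposed to DMSO-dissolved compounds for 17 hr. Caspase-Glo 3/7 reagent was added, and luminescence was read after 30min at room temperature.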

[14] = Caspase-3/7 induction in HepG2 cells by small molecules, qHTS cell viability counter screen (AID 1346981); further: series mostly up to about 92 µM; on the % scale 0 is the no-effect control and ±100 the full control effect; nearly all actives have a fitted effect of over 30% in size
Procedure, shortened: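 Multiplexed with the caspase-3/7 assay: HepG2 cells, 16 hr compound treatment, CellTiter-Fluor viability detection by fluorescence.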

[15] = molecular target: Nuclear receptor subfamily 1 group I member 2 (Homo sapiens) (UniProt O75469); test: Human pregnane X receptor (PXR) small molecule agonists, qHTS assay (AID 1346982); further: on the % scale 0 is the no-effect control and ±100 the full control effect; nearly all actives have a fitted effect of over 35% in size
Procedure, shortened: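 We seeded PXR-Luc HepG2 cells in assay medium containing 5% charcoal-stripped FBS, added compounds 5 hr later, incubated 24 hr, and read luminescence with ONE-Glo reagent.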

[16] = molecular target: Acetylcholinesterase (Homo sapiens) (UniProt P22303); test: Acetylcholinesterase (AChE) small molecule antagonists: colormetric cell-based qHTS assay (AID 1347395; calls by dose curve; further: on the % scale 0 is the no-effect control and ±100 the full control effect; nearly all actives have a fitted effect of over 30% in size)
Procedure, shortened: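 Colorimetric read-out: DTNB detects thiocholine released when cellular AChE in SH-SY5Y cells hydrolyses acetylthiocholine. Cells attached overnight, received compound for 30 min at 37 C, then substrate mix for 90 min at 37 C.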

[17] = molecular target: Progesterone receptor (Homo sapiens) (UniProt P06401); test: qHTS assay to identify small molecule agonists of the progesterone receptor (PR) signaling pathway (AID 1346784; calls by dose curve; further: on the % scale 0 is the no-effect control and ±100 the full control effect; nearly all actives have a fitted effect of over 30% in size)
Procedure, shortened: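 Beta-lactamase reporter read-out: after 16 hr compound treatment at 37C and a further 2 hr at room temperature with LiveBLAzer B/G FRET substrate, fluorescence was measured in PR-UAS-bla HEK 293T cells grown in 2% charcoal-stripped serum.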

[18] = molecular target: Nuclear receptor subfamily 1 group I member 2 (Rattus norvegicus) (UniProt Q9R1A7); test: Rat pregnane X receptor (rPXR) activation by small molecules, qHTS assay (AID 1346983); conditions: rPXR luciferase reporter cells, One-Glo luminescence, 24 h; stronger effect = higher value; further: on the % scale 0 is the no-effect control and ±100 the full control effect; nearly all actives have a fitted effect of over 20% in size
Procedure, shortened: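 Cell-based rPXR luciferase reporter assay, 2,000 cells per well, rested 5hr at 37 C before compound addition in DMSO, then 24 hr at 37 C. One-Glo reagent was added and luminescence read after 30 min at room temperature.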

[19] = molecular target: Nuclear receptor subfamily 1 group I member 2 (Homo sapiens) (UniProt O75469); test: CYP3A4 induction through human pregnane X receptor (PXR) by small molecules, qHTS assay (AID 1346984); further: potency means the concentration at half of the fitted maximal effect; nearly all actives have a fitted effect of over 40% in size
Procedure, shortened: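 qHTS, concentration-response format: HepG2 DPX-2 line, PXR/CYP3A4-luc. Exposure 24 h, 37C. Substrate Luciferin-IPA 3uM final, 3 h. Detection One-Glo, 30 min RT.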

[20] = molecular target: Nuclear receptor subfamily 1 group I member 2 (Homo sapiens) (UniProt O75469); test: Human pregnane X receptor (PXR) activation by small molecules, qHTS assay (AID 1346985); further: on the % scale 0 is the no-effect control and ±100 the full control effect; nearly all actives have a fitted effect of over 40% in size
Procedure, shortened: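 DPX-2 cells (HepG2 co-transfected with a PXR response element and a CYP3A4-promoter luciferase construct) were seeded at 2,000 per well, rested 5 hr at 37C, then exposed to DMSO-dissolved compounds for 24 hr. Activation was read as luciferase luminescence.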

Sequence of Nuclear receptor subfamily 1 group I member 2 (Homo sapiens) (O75469 whole entry, looked up): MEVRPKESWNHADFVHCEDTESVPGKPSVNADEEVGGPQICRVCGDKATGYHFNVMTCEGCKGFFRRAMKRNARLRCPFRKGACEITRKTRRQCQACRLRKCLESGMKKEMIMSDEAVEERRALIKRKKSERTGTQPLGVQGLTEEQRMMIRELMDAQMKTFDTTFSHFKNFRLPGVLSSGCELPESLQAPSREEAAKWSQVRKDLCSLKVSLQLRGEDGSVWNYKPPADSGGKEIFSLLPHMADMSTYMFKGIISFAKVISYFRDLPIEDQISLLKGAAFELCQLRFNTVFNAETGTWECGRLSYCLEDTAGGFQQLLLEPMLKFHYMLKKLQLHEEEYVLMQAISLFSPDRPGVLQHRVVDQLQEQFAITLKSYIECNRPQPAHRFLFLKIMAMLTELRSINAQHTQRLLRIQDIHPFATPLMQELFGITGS
Sequence of Thyrotropin-releasing hormone receptor (Homo sapiens) (P34981 whole entry, looked up): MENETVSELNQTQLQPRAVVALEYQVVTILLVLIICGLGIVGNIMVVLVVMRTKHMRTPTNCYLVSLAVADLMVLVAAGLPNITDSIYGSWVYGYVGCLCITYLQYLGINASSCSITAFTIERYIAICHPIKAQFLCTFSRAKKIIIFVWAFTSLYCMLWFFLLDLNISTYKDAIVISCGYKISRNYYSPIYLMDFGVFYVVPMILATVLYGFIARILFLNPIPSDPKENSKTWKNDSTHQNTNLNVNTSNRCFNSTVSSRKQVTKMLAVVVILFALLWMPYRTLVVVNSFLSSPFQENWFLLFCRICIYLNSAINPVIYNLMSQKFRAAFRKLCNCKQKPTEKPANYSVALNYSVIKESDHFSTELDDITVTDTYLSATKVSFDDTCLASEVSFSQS
Sequence of Acetylcholinesterase (Homo sapiens) (P22303 whole entry, looked up): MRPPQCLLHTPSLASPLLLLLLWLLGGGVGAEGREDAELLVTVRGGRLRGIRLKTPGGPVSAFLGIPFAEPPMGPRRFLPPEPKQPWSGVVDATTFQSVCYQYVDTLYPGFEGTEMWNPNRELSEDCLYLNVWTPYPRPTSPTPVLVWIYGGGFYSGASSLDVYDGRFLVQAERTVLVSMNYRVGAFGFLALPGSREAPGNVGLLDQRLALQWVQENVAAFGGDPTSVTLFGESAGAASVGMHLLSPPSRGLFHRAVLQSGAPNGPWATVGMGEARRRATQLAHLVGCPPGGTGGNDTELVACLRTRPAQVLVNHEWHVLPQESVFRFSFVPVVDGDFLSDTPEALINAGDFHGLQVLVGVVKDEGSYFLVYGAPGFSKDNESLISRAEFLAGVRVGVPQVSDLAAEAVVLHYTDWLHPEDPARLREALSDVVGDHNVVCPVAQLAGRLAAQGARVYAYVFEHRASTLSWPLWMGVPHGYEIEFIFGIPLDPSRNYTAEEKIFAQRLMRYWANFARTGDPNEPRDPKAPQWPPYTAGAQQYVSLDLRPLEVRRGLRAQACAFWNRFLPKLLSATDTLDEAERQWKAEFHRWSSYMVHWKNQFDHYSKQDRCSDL
Sequence of Progesterone receptor (Homo sapiens) (P06401 whole entry, looked up): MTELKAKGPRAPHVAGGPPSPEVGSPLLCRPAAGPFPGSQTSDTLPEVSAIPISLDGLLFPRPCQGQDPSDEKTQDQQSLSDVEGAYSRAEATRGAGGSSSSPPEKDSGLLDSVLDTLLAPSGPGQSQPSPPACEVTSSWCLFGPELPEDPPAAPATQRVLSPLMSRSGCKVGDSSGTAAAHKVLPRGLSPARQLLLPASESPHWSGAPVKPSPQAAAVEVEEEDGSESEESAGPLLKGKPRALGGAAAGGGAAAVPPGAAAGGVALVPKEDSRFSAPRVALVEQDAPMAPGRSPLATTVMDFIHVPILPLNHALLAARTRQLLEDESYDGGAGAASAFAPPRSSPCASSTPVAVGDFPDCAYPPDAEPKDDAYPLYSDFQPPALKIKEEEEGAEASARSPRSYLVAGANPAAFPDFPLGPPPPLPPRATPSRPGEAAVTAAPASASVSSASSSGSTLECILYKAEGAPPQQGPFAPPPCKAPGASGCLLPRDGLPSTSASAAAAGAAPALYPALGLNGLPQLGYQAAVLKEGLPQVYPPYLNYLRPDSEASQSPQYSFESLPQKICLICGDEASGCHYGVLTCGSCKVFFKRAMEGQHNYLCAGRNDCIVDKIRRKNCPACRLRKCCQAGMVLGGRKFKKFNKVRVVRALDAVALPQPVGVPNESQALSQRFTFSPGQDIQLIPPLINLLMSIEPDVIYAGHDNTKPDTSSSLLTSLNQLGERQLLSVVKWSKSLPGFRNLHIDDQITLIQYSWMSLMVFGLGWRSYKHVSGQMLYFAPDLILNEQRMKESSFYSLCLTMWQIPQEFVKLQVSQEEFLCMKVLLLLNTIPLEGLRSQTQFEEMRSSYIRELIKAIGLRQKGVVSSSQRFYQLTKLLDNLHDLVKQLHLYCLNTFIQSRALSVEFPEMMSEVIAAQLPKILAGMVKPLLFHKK
Sequence of Nuclear receptor subfamily 1 group I member 2 (Rattus norvegicus) (Q9R1A7 whole entry, looked up): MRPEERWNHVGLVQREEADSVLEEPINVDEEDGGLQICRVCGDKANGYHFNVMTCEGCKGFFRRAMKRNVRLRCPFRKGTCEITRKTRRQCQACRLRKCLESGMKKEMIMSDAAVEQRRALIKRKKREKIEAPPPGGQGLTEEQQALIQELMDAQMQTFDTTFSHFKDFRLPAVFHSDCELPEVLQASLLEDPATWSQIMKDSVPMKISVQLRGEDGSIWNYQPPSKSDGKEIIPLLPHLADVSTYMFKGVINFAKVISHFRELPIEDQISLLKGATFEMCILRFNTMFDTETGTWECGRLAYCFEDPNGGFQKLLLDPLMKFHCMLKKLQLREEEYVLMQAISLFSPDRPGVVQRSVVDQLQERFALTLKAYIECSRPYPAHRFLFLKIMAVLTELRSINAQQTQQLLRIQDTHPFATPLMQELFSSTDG

O=C(O)c1c(Cl)ccc2cc(Cl)cnc12
inactive: Potency [1] | Potency [2] | Potency [3] | Potency [4] | outcome [5] | Potency [6] | outcome [7] | Potency [8] | outcome [9] | Potency [10] | outcome [11] | Potency [12] | outcome [13] | Potency [14] | Potency [15] | Potency [16]

C=C(Cl)CSC(=S)N(CC)CC
inactive: Potency [1] | Potency [17] | Potency [3] | Potency [4] | outcome [5] | Potency [6] | outcome [7] | Potency [10] | Potency [12] | outcome [13] | Potency [14] | Potency [15] | Potency [16]

O=C(O)C(F)(F)C(F)(F)C(F)(F)C(F)(F)C(F)(F)C(F)(F)F
inactive: Potency [1] | Potency [2] | outcome [5] | Potency [6] | outcome [7] | Potency [8] | outcome [9] | Potency [12] | outcome [13] | Potency [14] | Potency [15]
active: Potency [3] 48.6 µM | Potency [4] 27.3 µM

Cc1ccc2cc(C)ccc2c1
inactive: Potency [1] | Potency [2] | Potency [3] | Potency [4] | outcome [5] | Potency [6] | outcome [7] | Potency [8] | outcome [9] | Potency [10] | outcome [11] | Potency [12] | outcome [13] | Potency [14] | Potency [15] | Potency [16]

O=C(Cl)CCl
inactive: Potency [1] | Potency [2] | Potency [3] | Potency [4] | outcome [5] | Potency [6] | outcome [7] | Potency [8] | outcome [9] | Potency [10] | Potency [12] | outcome [13] | Potency [14] | Potency [15] | Potency [16]

N[C@@H](Cc1ccc(Oc2cc(I)c(O)c(I)c2)c(I)c1)C(=O)O
inactive: Potency [1] | Potency [17] | Potency [3] | outcome [5] | Potency [6] | outcome [7] | Potency [8] | outcome [9] | Potency [10] | outcome [11] | outcome [13] | Potency [14] | max activation [18] -1.02% | Potency [20] | Potency [16]
active: Potency [19] 14.1 µM

O=C1CC(=O)NC(=O)N1
inactive: Potency [1] | Potency [2] | Potency [3] | Potency [4] | outcome [5] | Potency [6] | outcome [7] | Potency [8] | outcome [9] | Potency [10] | outcome [11] | Potency [12] | outcome [13] | Potency [14] | Potency [15] | Potency [16]
